± gives the standard deviation of the averaged measurements. The full ranking holds about 25,000 sequences; the median of “ln(normalized median fluorescence intensity)” is about 8.6, and the highest 2% start at about 10. The sample as a whole holds a higher share of the highest values than the screen did.
tested on: PfAP2-EXP AP2 domain (GST-tagged); test: gcPBM binding intensity (ln(normalized median fluorescence intensity)); higher = stronger DNA binding
Method in brief: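 The binding buffer was 1× PBS containing 1% milk, 0.2 mg/ml BSA, 0.5% salmon testes DNA and 0.03% Triton X-100. In it, GST-tagged P. falciparum DNA-binding domains expressed in E. coli were applied for 1 h to an Agilent 4 × 180k array of primer-extended double-stranded 36-bp intergenic genomic probes plus negative controls. Binding intensity, read with Alexa488 anti-GST antibody and a 488 nm scan, is the highest Masliner-normalised natural-log median intensity across replicate spots of either probe orientation.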

| Sequence | gcPBM binding intensity (ln) |
| --- | --- |
| GGAATATTAAAAAAATGTACAAAAAATAATATCCAT [XGTACX_site2596] | 8.97 ± 0.36 |
| AAAAAAATAAATAAATGTACACATATATATATATAT [XGTACX_site4350] | 10.2 ± 0.47 |
| AAAATAATTGTTTACACACCCATTTGTAATTTTACC [CACACA_site3614] | 8.54 ± 0.37 |
| AAATATAATAACGAACGTACTTATTATAATTTGTAA [XGTACX_site2342] | 8.32 ± 0.25 |
| ATGTACTATAGGCACACACACTCACATATATATATA [CACACA_site5745] | 9.96 ± 0.22 |
| TATATATGTTAAAACGTGCACATATATATATATATA [GTGCAC_site9589] | 10.2 ± 0.21 |
| TAAAAAATTATATTCACACACATACACATATATATA [CACACA_site545] | 8.54 ± 0.43 |
| TATTATTATTATTATTTTAAAAGAAATAAAAATATG [XGTACX_negctrl_site119] | 8.1 ± 0.39 |
| TATTATAGTATATATTGTACATATATATATTTTTTA [XGTACX_site8831] | 8.35 ± 0.37 |
| AGAAATAAGAAATATACACACATATAAATATAAATA [CACACA_site7342] | 8.52 ± 0.55 |
| TTTTTTTTTTTTTTTTTTTATGTATACATATTTATA [TGCATGCA_negctrl_site234] | 8.28 ± 0.43 |
| TATATATAAACATAATGTACATATAATAAGTAATAT [XGTACX_site497] | 8.89 ± 0.45 |
| ATATTGGAGCACAACACACACAAGTATATATATGGA [CACACA_site1546] | 8.8 ± 0.47 |
| ATATATATATATGTATGTACGTATGTATGTATGAAT [XGTACX_site4857] | 9.91 ± 0.29 |
| GAATAATCTAGAAACACACAAACACGACAAAAGAAA [CACACA_site4135] | 8.93 ± 0.55 |
| GATTTATATTTTAAAAGTACAAGTTAAAATAAAAGT [XGTACX_site7059] | 8.74 ± 0.33 |
| AAGGATCACCCACAAACACACATATATATATATATA [CACACA_site559] | 10.4 ± 0.16 |
| ATATATATATATATATGTACTTATTTATATATTTAT [XGTACX_site7811] | 10.1 ± 0.25 |
| ATATGATAAATTATATGTACTTAAAATATATTATAA [XGTACX_site5904] | 8.26 ± 0.18 |
| TATACATTATTATTATGTACTTAAATATATATTATA [XGTACX_site5173] | 8.35 ± 0.34 |
| TATATATATATATATTGTACATATTGTATATATTGT [XGTACX_site3212] | 9.98 ± 0.21 |
| AAGATATGAGGGAATACACACATATTTATATTTATA [CACACA_site6846] | 8.26 ± 0.38 |
| GCGTTATTAAATAATTCACACACATATATATATATA [CACACA_site8711] | 10 ± 0.38 |

| Sequence | gcPBM binding intensity (ln) |
| --- | --- |
| TATATGCAAAATGTCACACATGTGATAAATACATAT [CACACA_site4302] | 8.72 ± 0.36 |
| ATATATATATATATATGTACACATATATTTCTTTTC [XGTACX_site3443] | 10 ± 0.47 |
| TATAAATGATTAATTTGTACATATTTTACTTAATTG [XGTACX_site5271] | 8.18 ± 0.37 |
| AAATAAATAATTTAATGTACATATATAATATATATA [XGTACX_site1831] | 8.5 ± 0.11 |
| AGTTTCCATATGAGGTGTACATATATAATTTATTAT [XGTACX_site2369] | 8.72 ± 0.4 |
| TAAAGAGTTACCATTTGTACTTACGCACACATAAAA [XGTACX_site3145] | 8.45 ± 0.37 |
| TATAAATAAATACATACACACACATACATATATATA [CACACA_site9024] | 8.71 ± 0.38 |
| TATATTATATTTTTATGTACATATATGTTTTTTTTT [XGTACX_site8239] | 8.52 ± 0.092 |
| GGAAAAGGTATCCGTTCACACATAAATGGATACCAT [CACACA_site5072] | 8.31 ± 0.4 |
| ATATTGAAATGTTAATAGAAATATATGGTTAAATTG [XGTACX_negctrl_site212] | 8.34 ± 0.34 |
| TCTTTATTATTCGCCACACACATATAAATATAAATA [CACACA_site7441] | 8.88 ± 0.38 |
| AAAACAAAATAGGGAACACACACATGTCAATATATA [CACACA_site8834] | 8.88 ± 0.41 |
| TCATAAAAGATTAAGTGTACATGTGCTACTCTTATA [XGTACX_site6255] | 8.34 ± 0.25 |
| AAAAAACACTTAAGGTGTACCTTTTAATATAAGTAT [XGTACX_site2397] | 8.38 ± 0.3 |
| TTTAATAATATTTAGGTGCTATATATTATATGTATA | 8.32 ± 0.21 |
| AAGAAAAAAAAAAAAACACACATATATTTATTTATA [CACACA_site7042] | 8.06 ± 0.47 |
| AAAGTTGTTACGAACATACACACGAACATACTCACG [CACACA_site604] | 8.7 ± 0.69 |
| AAAACAAACGGACACACACACATATATATATATATA [CACACA_site5924] | 10.1 ± 0.32 |
| AGAATAAAAAGGAACACACACACACGCATATAAATA [CACACA_site7659] | 9.01 ± 0.55 |
| AATATAAAATCAAGAAATTAAAAAAAAACAGAAAAC [CACACA_negctrl_site1004] | 8.93 ± 0.49 |
| ATATATATATATTTATGTACATATTATTTATTCTTT [XGTACX_site6567] | 9.94 ± 0.17 |
| CACATAAAATAAGGTGCATGCAAACGAGAAAATAAA [TGCATGCA_site75] | 10.5 ± 0.11 |
| TATTGCCCGAAACACACACACATATATATATATATA [CACACA_site2491] | 10.3 ± 0.2 |

| Sequence | gcPBM binding intensity (ln) |
| --- | --- |
| ACTTCCTATATTTATGCATGCATTTTATTAAAAAAT [TGCATGCA_site747] | 9.92 ± 0.16 |
| GTATAATATTCATATTCACACATTAAAATATATTTA [CACACA_site4879] | 8.49 ± 0.49 |
| TATATATATATATATGTGCACATTTTATTAAAATGT | 10.2 ± 0.34 |
| TTTTTATATTCCCCCAGTACATATATAATAGTAGTA [XGTACX_site7927] | 10 ± 0.3 |
| TTAACATATTTGTTAGTGCATTTTGATATTACACAT [GTGCAC_site9978] | 8.6 ± 0.33 |
| TCATGGAATATTTAAAGTACAAAAAGTGTTCTTTAC [XGTACX_site715] | 8.21 ± 0.3 |
| TTATGGTTATACATATGTACATATATATATATATAT [XGTACX_site1494] | 10.3 ± 0.2 |
| TTATCATTTTAAATCACACACATATATAAATATGTA [CACACA_site7359] | 8.28 ± 0.35 |
| CATATATATTTTATATGTACATATATATTTTATATA [XGTACX_site8665] | 8.45 ± 0.25 |
| TATATGTAAATGGACACACACATATATATATATATA [CACACA_site3659] | 10.1 ± 0.36 |
| AAAAAATGCGACATGTGTACACATATATATATATAT [XGTACX_site1679] | 10.4 ± 0.11 |
| TACATATATTATTGCACACATATAAAATACCCCCAA [CACACA_site3895] | 9.55 ± 0.52 |
| AAAAAAAAAAATATCACACACACATAAATATAAACA [CACACA_site7138] | 8.6 ± 0.61 |
| TTTTTTTTTTTTTTTTGTACATAAATTTTTATTAGA [XGTACX_site6409] | 8.17 ± 0.35 |
| AAAAAAAAATGAAAAGAAAAAAAAAGAAAAAAGGGA [CACACA_negctrl_site287] | 8.61 ± 0.67 |
| AAAAAAAAAAAAAAGAGTACATTTATTTATATATCT [XGTACX_site2381] | 8.23 ± 0.19 |
| TTTAATATGTATTTTTTTTTTTTTTTTTTTTTTTTT [XGTACX_negctrl_site440] | 9.06 ± 0.085 |
| ATTTTTTTATAAGAAAATTTCTAACGTTAAAAAAAA [CACACA_negctrl_site1367] | 8.38 ± 0.59 |
| AATACTATTATTATTGCACACTTATTATCCCTCGGA [CACACA_site4262] | 8.65 ± 0.28 |
| AAAAGTCTTCAAATTTGTACATATATATATATATAT [XGTACX_site3404] | 10.29 ± 0.092 |
| AAATAATATATGAATGCACACAGTAAAAATTAAAGA [CACACA_site2252] | 8.94 ± 0.35 |
| ATTTTATTTTTTGAGTGTACTAGTTCAACAACTCCG [XGTACX_site8600] | 8.72 ± 0.52 |
| ATTATATAATTGTCTTCACACACACCGATATATATA [CACACA_site8883] | 8.93 ± 0.51 |

| Sequence | gcPBM binding intensity (ln) |
| --- | --- |
| TAAATAAGTATTACTAGTACACACAAGTTGTTAATC [XGTACX_site7074] | 8.57 ± 0.28 |
| TCTTTTTCTTCTTATGTGCACATCAATTATGCTTCT | 9.33 ± 0.35 |
| TTTTAAAAAGATCATTAAAAAAAAAAAAAGAACAAA [CACACA_negctrl_site528] | 8.53 ± 0.41 |
| TTTTTTTTTTTTTTTTGTACGTAAAAAAATATATAC [XGTACX_site1290] | 8.36 ± 0.22 |
| AAATGTTATATATAATGTACTTGTAAGAACGTTCCT [XGTACX_site2840] | 8.67 ± 0.45 |
| AATGTATATATGTAATGTACATATGTAATGTATATA [XGTACX_site6509] | 8.62 ± 0.46 |
| GTACCTATTTCATACACACACACACGCAAACAAACA [CACACA_site6590] | 9.01 ± 0.34 |
| AAATCGAACAAATTATGTACTAAAAAAAAAATTTAT [XGTACX_site6399] | 8.39 ± 0.4 |
| AGAAATAAGAAATATACACACATATATATATATATA [CACACA_site2808] | 10.2 ± 0.18 |
| TTTTAAAACAATGAGATTCCTTTCTTTTTTTCTTTT [CACACA_negctrl_site1320] | 7.96 ± 0.59 |
| TAATATACATATATATGTACATATATATATATATAT [XGTACX_site2684] | 9.93 ± 0.35 |
| AATTATCAAAGTCTATACATACATACATACATACAT [GTGCAC_negctrl_site243] | 8.95 ± 0.23 |
| AAAAAAGAAAAAAAGTGTACAATATTTATTACATAT [XGTACX_site2277] | 8.08 ± 0.028 |
| AAGTTGGAAAGGTTATGTACTTATTTTTTAAAATAA [XGTACX_site204] | 8.27 ± 0.45 |
| TATATATATATATATACATGCATATATATAATATAT [TGCATGCA_site763] | 10.1 ± 0.52 |
| TATACATATTATATATGTACACATATTATATGTATA [XGTACX_site5851] | 8.27 ± 0.15 |
| ACATATTTTATTTTTTGTACACATATATTATTTTTT [XGTACX_site6528] | 8.99 ± 0.42 |
| TAATGAAATATACAGAGTACATTCTGTATATAGGAT [XGTACX_site7691] | 8.46 ± 0.3 |
| CACAGACACGGACACACACACACAAAAAAAAAAAGA [CACACA_site4436] | 8.44 ± 0.57 |
| TAGAAAAAAATAGATGCATGCAATGAATGAATAATA [TGCATGCA_site14] | 10.3 ± 0.17 |
